# Measurements taken from the supplement of paper PMC8728848.
# This excerpt belongs to a sample that is enriched for the strongest signals.
# Columns and labels:
# Test in all cases: glycan array binding signal (z-score within array); higher = stronger binding
# Settings in all cases: glycan notation: IUPAC condensed, linker removed
# GalNAc(a1-3)Gal = target: GalNAc(a1-3)Gal
# Outline: (§1)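 Columns mapping to the same glycan were averaged after glycan names were converted to IUPAC-condensed notation. The data come from 3228 arrays in the Consortium for Functional Glycomics database, limited to those with an available protein sequence. Binding is reported as a within-array Z-score averaged across arrays of one protein sequence and across linkers.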
# Glc(a1-4)Glc = target: Glc(a1-4)Glc
# Outline: as §1
# GlcA(b1-3)Gal = target: GlcA(b1-3)Gal
# Outline: as §1
# [1] = target: GlcNAc(a1-4)Gal(b1-4)GlcNAc(b1-3)Gal(b1-4)Glc
# Outline: as §1
# [2] = target: GlcNAc(a1-6)Gal(b1-4)GlcNAc
# Outline: as §1
# [3] = target: GlcNAc(b1-2)[GlcNAc(b1-4)]Man(a1-3)[GlcNAc(b1-4)][GlcNAc(b1-2)[GlcNAc(b1-6)]Man(a1-6)]Man(b1-4)GlcNAc(b1-4)[Fuc(a1-6)]GlcNAc
# Outline: as §1
# [4] = target: GlcNAc(b1-4)GlcNAc(b1-4)GlcNAc
# Outline: as §1
# [5] = target: GlcNAc(b1-4)GlcNAc(b1-4)GlcNAc(b1-4)GlcNAc(b1-4)GlcNAc
# Outline: as §1
# Neu5Ac(a2-3)Gal = target: Neu5Ac(a2-3)Gal
# Outline: as §1
# [6] = target: Neu5Ac(a2-3)Gal(b1-3)GlcNAc(b1-2)Man(a1-3)[Neu5Ac(a2-3)Gal(b1-3)GlcNAc(b1-2)Man(a1-6)]Man(b1-4)GlcNAc(b1-4)GlcNAc
# Outline: as §1
# [7] = target: Neu5Ac(a2-3)Gal(b1-3)]Neu5Ac(a2-3)Gal(b1-4)]GlcNAc
# Outline: as §1
# [8] = target: Neu5Ac(a2-3)Gal(b1-4)GlcNAc(b1-2)[Neu5Ac(a2-3)Gal(b1-4)GlcNAc(b1-4)]Man(a1-3)[GlcNAc(b1-4)][Neu5Ac(a2-3)Gal(b1-4)GlcNAc(b1-2)[Neu5Ac(a2-3)Gal(b1-4)GlcNAc(b1-6)]Man(a1-6)]Man(b1-4)GlcNAc(b1-4)GlcNAc
# Outline: as §1
# [9] = target: Neu5Ac(a2-3)Gal(b1-4)GlcNAc(b1-3)Gal(b1-4)GlcNAc(b1-3)GalNAc
# Outline: as §1
# [10] = target: Neu5Ac(a2-3)Gal(b1-4)[Fuc(a1-3)]GlcNAc(b1-3)GalNAc
# Outline: as §1
# [11] = target: Neu5Ac(a2-3)[GalNAc(b1-4)]Gal(b1-4)Glc
# Outline: as §1
# [12] = target: Neu5Ac(a2-6)Gal(b1-4)GlcNAc(b1-2)Man(a1-3)[Gal(b1-4)GlcNAc(b1-2)Man(a1-6)]Man(b1-4)GlcNAc(b1-4)GlcNAc
# Outline: as §1
# [13] = target: Neu5Ac(a2-6)Gal(b1-4)GlcNAc(b1-2)Man(a1-3)[Neu5Ac(a2-6)Gal(b1-4)GlcNAc(b1-2)Man(a1-6)]Man(b1-4)GlcNAc(b1-4)[Fuc(a1-6)]GlcNAc
# Outline: as §1
# [14] = target: Neu5Ac(a2-6)Gal(b1-4)GlcNAc(b1-2)Man(a1-6)Man(b1-4)GlcNAc(b1-4)GlcNAc
# Outline: as §1
# [15] = target: Neu5Ac(a2-6)Gal(b1-4)GlcNAc(b1-2)[Neu5Ac(a2-6)Gal(b1-4)GlcNAc(b1-6)]Man(a1-6)[Neu5Ac(a2-6)Gal(b1-4)GlcNAc(b1-2)Man(a1-3)][GlcNAc(b1-4)]Man(b1-4)GlcNAc(b1-4)GlcNAc
# Outline: as §1
# [16] = target: Neu5Ac(a2-6)Gal(b1-4)GlcNAc(b1-3)Gal(b1-4)GlcNAc(b1-3)Gal(b1-4)GlcNAc(b1-2)Man(a1-3)[Neu5Ac(a2-6)Gal(b1-4)GlcNAc(b1-3)Gal(b1-4)GlcNAc(b1-3)Gal(b1-4)GlcNAc(b1-2)Man(a1-6)]GalNAc
# Outline: as §1
# [17] = target: Neu5Ac(a2-6)Gal(b1-4)GlcNAc(b1-3)GalNAc
# Outline: as §1
# [18] = target: Neu5Ac(a2-6)GalNAc(b1-4)GlcNAc6S
# Outline: as §1
# [19] = target: Neu5Ac(a2-8)Neu5Ac(a2-3)[Gal(b1-3)GalNAc(b1-4)]Gal(b1-4)Glc
# Outline: as §1
# [20] = target: Neu5Ac(a2-8)Neu5Ac(a2-8)Neu5Ac(a2-3)Gal(b1-4)Glc
# Outline: as §1
# [21] = target: Neu5Gc(a2-3)Gal(b1-3)GlcNAc
# Outline: as §1
# [22] = target: Neu5Gc(a2-8)Neu5Gc(a2-3)Gal(b1-4)GlcNAc
# Outline: as §1
binder,measurement,setting,value
SP15308B-bot-339-22-339 (Bacteroides ovatus) (protein) NEWEDEQYEQYVSFKAPIASGSDGVTTIYVRYKDNGKVTYQLPIIVSGSTVNSQDRDIHIAVDKDTLKTLNIERFSLYRPELWYTEMEEDKYEFPETVHIPAGSCVELLNIDFNLQDIDMLEKWVLPLTIVDDGSYAYQSHPRKNYAKALLKVVPFNNYSGSYTASSMKVYTYINGKPDTNARTTDKRTGYVVDNNSIFFYAGLINEDMDKDMRKKYKINVHFKEDGTLDMKQDDPSNEMEFELIGTPTYSSTSVMDATRPYLERRYVQIMFEYDFQDFTYGGSGTEVIPIKYRVAGSMTLLRNINTQIPDEDQQIEW,glycan array binding signal (z-score),GalNAc(a1-3)Gal,3.52
same,glycan array binding signal (z-score),Glc(a1-4)Glc,0.066
same,glycan array binding signal (z-score),GlcA(b1-3)Gal,0.229
same,glycan array binding signal (z-score),[1],-0.022
same,glycan array binding signal (z-score),[2],-0.154
same,glycan array binding signal (z-score),[3],-0.263
same,glycan array binding signal (z-score),[4],-0.544
same,glycan array binding signal (z-score),[5],-0.482
same,glycan array binding signal (z-score),Neu5Ac(a2-3)Gal,-0.692
same,glycan array binding signal (z-score),[6],-0.211
same,glycan array binding signal (z-score),[7],-0.519
same,glycan array binding signal (z-score),[8],-0.547
same,glycan array binding signal (z-score),[9],-0.308
same,glycan array binding signal (z-score),[10],2.38
same,glycan array binding signal (z-score),[11],-0.526
same,glycan array binding signal (z-score),[12],0.001
same,glycan array binding signal (z-score),[13],1.73
same,glycan array binding signal (z-score),[14],-0.086
same,glycan array binding signal (z-score),[15],-0.729
same,glycan array binding signal (z-score),[16],0.664
same,glycan array binding signal (z-score),[17],-0.409
same,glycan array binding signal (z-score),[18],-0.231
same,glycan array binding signal (z-score),[19],-0.005
same,glycan array binding signal (z-score),[20],-0.189
same,glycan array binding signal (z-score),[21],-0.652
same,glycan array binding signal (z-score),[22],-0.454
